Rv3671c protease: inhibits the M. tuberculosis serine protease Rv3671c; P9WHR9; inhibition, % at 5.96 µM; hit rate 0.048% among 320,000; in the data active means inhibition above about 38%;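 further: extracellular domain of Rv3671c used as enzyme; 0% = enzyme with DMSO and 100% = no enzyme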
RecA intein inh: inhibitors of M. tuberculosis RecA intein splicing | inhibition, % (test concentration not listed) | hit rate 0.75% among 290,000 | cell-free RecA intein splicing, fluorescence; in the data active means inhibition above about 30%; inconclusive means no clear call, values can overlap the other calls;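 further: 0% = vehicle wells and 100% = reference inhibitor control wells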
Mtb bLac sens: beta-lactam sensitization of Mtb H37Rv; M. tuberculosis H37Rv growth with meropenem, percent inhibition; inhibition, % at 25 µM; hit rate 0.27% among 330,000; AID 434955; call rule not given here;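 further: growth measured after seven days incubation then overnight dye step; 0% = bacteria only wells and 100% = bacteria with antibiotic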
UGM FP inh: blocks M. tuberculosis UGM enzyme; AID 504406; purified UGM, fluorescence polarization probe displacement; hit rate 0.06% among 320,000; inhibition, % at 10 µM; P9WIQ1; in the data active means inhibition above about 10%, passing the limit was not always enough; inconclusive means no clear call, values can overlap the other calls
Target sequence (P9WIQ1 whole entry, looked up): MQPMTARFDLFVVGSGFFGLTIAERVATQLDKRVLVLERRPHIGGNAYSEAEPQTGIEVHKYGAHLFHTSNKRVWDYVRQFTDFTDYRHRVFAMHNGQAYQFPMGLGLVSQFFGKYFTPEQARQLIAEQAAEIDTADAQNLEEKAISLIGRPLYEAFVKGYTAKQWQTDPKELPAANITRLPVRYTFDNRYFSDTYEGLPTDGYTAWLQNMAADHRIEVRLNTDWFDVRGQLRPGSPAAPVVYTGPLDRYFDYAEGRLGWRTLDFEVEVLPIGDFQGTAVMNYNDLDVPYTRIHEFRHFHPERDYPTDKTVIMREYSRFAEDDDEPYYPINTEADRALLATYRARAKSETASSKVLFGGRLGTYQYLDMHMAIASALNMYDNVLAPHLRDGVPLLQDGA
FBA Mtb inh: inhibits M. tuberculosis FBA enzyme | purified M. tuberculosis FBA, fluorescence read-out | P9WQA3 | hit rate 2.3% among 360,000 | inhibition, % at 1 µM | AID 588726;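 further: 0% = vehicle and 100% = reference inhibitor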
GDH-TPI counter-1: GDH-TPI coupled enzyme inhibition counter-screen; GDH-TPI coupled enzyme counterscreen, NADH absorbance; inhibition, % at 4.8 µM; hit rate 1.2% among 360,000; AID 588335; in the data active means inhibition above about 30%;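 further: 0% = DMSO wells and 100% = wells lacking the enzyme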
Mtb FBA confirm: confirmation of M. tuberculosis fructose-bisphosphate aldolase inhibitors; hit rate 78% among 5,600; inhibition, % at 1 µM; purified M. tuberculosis FBA, fluorescence read-out; shares compounds with FBA Mtb inh; AID 651616;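 further: 0% = vehicle wells and 100% = reference inhibitor wells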
GDH-TPI counter-2: counter-screen for M. tuberculosis FBA inhibitors: GDH-TPI coupled enzyme inhibition. shares compounds with FBA Mtb inh. GDH-TPI coupled enzyme counterscreen, fluorescence. inhibition, % at 1 µM. hit rate 81% among 5,600. AID 652141; in the data active means inhibition above about 10%
* hit, by the source's call; i = inactive; ? = inconclusive; . = no result shown; + = active, no number. Sampled rows, rich in hits. Any-hit rate of the full collection: about 4%. Unless noted, no stated cut-off is given here; in the data, active means inhibition above about 27%; inactive means the rest.

SMILES	Rv3671c protease	RecA intein inh	Mtb bLac sens	UGM FP inh	FBA Mtb inh	GDH-TPI counter-1	Mtb FBA confirm	GDH-TPI counter-2
Cc1cc(NCCN2CCOCC2)n2c(nc3ccccc32)c1C#N	-3.6	-126.0	-0.2	-1.6	57.6*	6.2	104.4*	81.2*
O=[N+]([O-])c1ccc(CSc2ccc(S(=O)(=O)N3CCCCCC3)cn2)cc1	.	.	.	.	-0.8	-2.8	.	.
CCN(CC)C(=O)c1ccc(-c2cccs2)s1	-9.7	3.0	14.4	2.0	8.5	17.5	.	.
CSc1ccc(NC(=O)C2(C)CCN2C(=O)c2sccc2C)cc1 (configuration not stated)	.	.	.	.	0.1	2.7	.	.
COc1ccc(/C=N/S(=O)(=O)c2ccc(C)cc2)cc1	-5.6	-0.3	-11.6	-0.7	3.1	5.0	.	.
CCN(CC)CCN1CCN(c2cncc(-c3ccc4ccccc4c3)n2)CC1	.	.	.	.	8.9	5.3	.	.
CC1(C)Oc2cc3oc(=O)ccc3c3c2C2C1CCC(C)(O3)C2O (configuration not stated)	.	.	.	.	29.0*	18.8	153.9*	121.4*
CC1CN(Cc2c(O)ccc3c(=O)c(-c4ccccc4)coc23)CC(C)O1 (configuration not stated)	1.6	-2.6	-6.9	2.2	89.9*	24.8	-5.5	-6.0
O=C(NCc1ccncc1)C1Cc2c(-c3ccc4c(c3)OCO4)ccnc2O1 (configuration not stated)	.	.	.	.	45.3*	-3.6	59.0*	44.4*
Cc1cccc(Nc2cc(=O)n(C)c(=O)[nH]2)c1	0.9	2.1	5.4	0.4	-3.5	-3.2	.	.
O=C(O)c1ccc(/C=N/NC(=O)c2cc(-c3cccs3)nc3ccccc23)cc1	3.5	-4.1	0.0	1.7	30.6*	23.7	+	+
Cc1nc(SCC(=O)N2CCN(c3ccccc3)CC2)c2oc3ccccc3c2n1	-2.4	2.4	97.6	0.9	30.9*	9.2	+	+
Cc1[nH]n2c(=O)c3c(nc2c1-c1cccc2ccccc12)CCC3	4.9	3.6	82.4	-0.8	50.8*	7.7	132.2*	96.2*
CC1Cc2ccccc2N1Cc1cc(=O)c(OCC(=O)NCCc2ccccc2)co1 (configuration not stated)	12.0	0.8	0.0	-1.8	6.5	-4.9	.	.
CCCCCC(=O)N1C[C@H](O)[C@@H](n2cc(COC(=O)c3ccccc3)nn2)C[C@@H]1c1ccc(Cl)cc1	.	.	.	.	-1.8	-0.5	.	.
COc1ccc2cc(CO)n(C)c2c1	2.8	.	92.2	-1.7	0.8	5.9	.	.
O=C(/C=C/c1ccccc1)NCc1ccco1	1.8	-4.5	-6.9	-1.5	0.1	9.2	.	.
Cc1ccc(C(=O)N/N=C/c2cccc(OC(=O)/C=C/c3ccco3)c2)cn1	-10.4	0.3	-6.5	3.8	0.0	-1.9	.	.
CCOCCCNC(=O)c1cc2c(=O)n(CC)c3ccccc3c2s1	-6.3	-1.1	-3.8	-1.5	58.6*	11.8	+	+
CN(C)CCNc1ncnc2c1ncn2[C@H]1CN(Cc2cccnc2)C[C@@H](CO)O1	.	.	.	.	1.1	-4.0	.	.
CCCN(CCC)C(=O)c1cc2c(=O)n3cccc(C)c3nc2s1	-0.4	-16.2	4.5	-3.8	29.8*	24.0	137.2*	98.0*
COc1ccc(-c2ccc(C(=O)C3CC3)cc2)cc1	-1.4	-1.6	10.2	-1.2	59.9*	3.5	51.8*	44.5*
COc1ccccc1CCNC(=O)C(=O)c1cn(CC(=O)N2CCOCC2)c2ccccc12	-7.2	-0.5	5.2	3.4	80.4*	3.1	103.8*	85.0*
COc1ccc(/C=C/C(=O)Nc2ccccc2C(F)(F)F)cc1	4.5	1.1	-3.0	-1.2	-0.2	9.6	.	.
COCCNC(=S)Nc1ccc2nc(N3CCOCC3)cc(C)c2c1	2.6	-4.9	-5.2	-0.6	50.6*	7.9	0.4	-3.4
SMILES	Rv3671c protease	RecA intein inh	Mtb bLac sens	UGM FP inh	FBA Mtb inh	GDH-TPI counter-1	Mtb FBA confirm	GDH-TPI counter-2
CCn1nnc(NC(=O)c2cccc(-c3cc4ccccc4oc3=O)c2)n1	-1.2	0.0	23.5	0.7	48.5*	19.4	153.4*	118.5*
CCN(CC)c1ccc2c(C)c(Cl)c(=O)oc2c1	8.4	i	-7.3	-4.1	66.5*	5.2	64.8*	53.8*
CC1=NOC(=O)/C1=C/c1ccc(N(C)C)cc1	-4.7	0.2	-3.6	-2.1	.	.	.	.
C=CCc1cccc2cc(C(=O)N3CCN(C(=O)c4ccccc4)CC3)c(=O)oc12	-3.2	1.2	-8.1	-1.5	-0.8	-4.2	.	.
COC(=O)[C@@]12CCCN1[C@H](c1ccc(-c3ccc(OC)cc3)c(OC)c1)[C@@H]1C(=O)N(C)C(=O)[C@@H]12	-8.1	.	-4.2	-2.7	28.8*	11.2	+	+
CCOC(=O)c1cnc2c(-c3ccc(F)cc3)cnn2c1C(F)(F)F	.	.	.	.	73.5*	13.2	17.4	7.0
CCCCC[n+]1ccn(-c2nc3ccccc3nc2[N-]S(=O)(=O)c2ccccc2)c1	-0.7	-31.9	-14.8	-1.9	19.9	6.9	.	.
COc1ccc(S(=O)(=O)NC(=O)C2(C)CCN2C(=O)C2CC2)cc1 (configuration not stated)	.	.	.	.	-1.0	8.0	.	.
COc1ccc(CCNC(=O)c2cc3c(=O)n4ccccc4nc3n(C3CCCCC3)c2=N)cc1OC	-8.2	-4.2	-2.8	-2.4	2.0	-4.7	.	.
CCCCN(CCCC)c1ccc(C(=O)c2ccccc2C(=O)O)c(O)c1	-2.4	3.9	3.6	6.1	-2.3	30.1	.	.
Cc1cccn2c(=O)c3cc(C#N)c(=N)n(Cc4cccnc4)c3nc12	.	.	.	.	4.0	10.4	.	.
Cn1c(N)c(C(=O)CSc2nnc(NC3CCCCC3)s2)c(=O)n(C)c1=O	.	.	.	.	-1.8	3.6	.	.
COc1cc(OC)cc(C(=O)N2CCN(c3ccc(N4CCOCC4)nn3)CC2)c1	3.5	-6.5	-5.7	-0.6	28.0*	12.0	-2.9	-7.9
Cc1cc(OC(C)C(=O)NCC2CCC(C(=O)O)CC2)c2c3c(c(=O)oc2c1)CCC3 (configuration not stated)	-4.9	-2.0	-6.5	1.7	19.6	6.9	.	.
O=C(NCc1ccccc1)C1Cc2c(-c3ccc4c(c3)OCO4)ccnc2O1 (configuration not stated)	.	.	.	.	64.8*	4.5	+	+
